The whole screen tested about 360,000 compounds, of which about 25,000 (6.9%) were called active. Not shown: some 9% with an inconclusive outcome. The entries come from a sample that favours actives as a whole. A number with no mark means an inactive call. Calls come from the whole dose curve; as a rule, active = well fitted inhibition curve with a large enough effect; inconclusive = small, poorly fitted or top-dose-only effect; inactive = flat fitted curve, though single readings scatter.
Target: Luciferin 4-monooxygenase (Photinus pyralis) (UniProt P08659)
Experiment: qHTS profiling assay for firefly luciferase inhibitor/activator using purifed enzyme and Km concentrations of substrates (counterscreen for miR-21 project); note: nearly all actives have a fitted effect of over 55% in size;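 for activity change, negative = inhibition: plate controls were vehicle for no effect and reference inhibitor for full effect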
Settings: purified FLuc, luminescence inhibition; series mostly up to 57.5 µM; activity change, negative = inhibition: at the top concentration
Description: MLPCN Grant: 1 R21 NS059478-01 (miR-21 grant) Assay Provider: NCGC NCGC Assay Overview: Firefly (Photinus pyralis) luciferase is one of the most commonly used transcriptional reporters for a number of reasons. It is considered one of the more dynamically responsive reporters -that is, responsive to changes in reporter transcription - as it requires no post-translational modifications and is enzymatically active directly after protein synthesis (Wood, 1998). Additionally, the half-life of the luciferase protein is short relative to other reporter-gene products (Wood, 1995). Whereas reporters with long half-lives potentially allow for increased signal due to accumulation of reporter-gene product, once accumulated in the cell, dynamic changes in reporter-gene expression may be difficult to detect(Fan and Wood, 2007; Almond et al., 2004). It has been shown that wild-type P. pyralis luciferase has a half-life of approximately […] hours in mammalian cells (Thompson et al., 1991). Firefly luciferase reporter-gene assays are also generally considered one of the most sensitive assay types (Wood, 1995; Wood, 1998). Although light produced in a bioluminescence reaction is of lower intensity than that produced during fluorescence emission, this is offset by little to no background light inherent to luminescent assays. Thus the luciferase reporter can be expressed at much lower levels than fluorescent proteins while still providing robust signal. # However, it was initially observed, in 1991, by Thompson et al., that compounds that resemble the substrates of firefly luciferase (FLuc) can act as competitive inhibitors of the enzyme, and that these compounds, upon interaction with luciferase in the cell, can actually stabilize the protein and increase its half-life. Accumulated intracellular FLuc protein can be measured as an increase in luminescence signal, upon addition of detection reagents (which contain high concentrations of FLuc substrates) commonly used in high-throughput screening. In cell-based reporter gene assays that use FLuc as the reporter gene to quantitate the potential influence of a given compound against the target biology, this apparent increase in luminescence can mistakenly be interpreted as identification of a compound that is active against the target of interest. This is the case for the miR-21 FLuc reporter gene assay used to identify inhibitors of the miR-21 pathway (PubChem AID 2289) - compounds of interest will inhibit miR-21 biogenesis/expression or activity, and are identified by causing an increase in luminescence, due to increased FLuc translation. However, FLuc inhibitory compounds that stabilize the FLuc protein will give an identical read-out, making it difficult to distinguish compounds that are active against the target from those active against FLuc. Previous profiling work to determine the prevalence of compounds that affect FLuc enzymatic activity (PubChem AID 411) identified that ~3% of the MLSMR library (then at ~72K) inhibited FLuc. […] Since the MLSMR had grown to ~350K compounds, and since it was expected that a significant percentage of compounds found active in the miR-21 FLuc assay would be FLuc inhibitors, the library was screened for activity against FLuc using a biochemical assay of purified FLuc and KM concentrations of FLuc substrates (D-luciferin and ATP).
NCGC Assay Protocol Summary: Reagents: 50mM Tris acetate, pH 7.5; 10mM Mg acetate; 10uM D-luciferin (Sigma #L9504); 10uM ATP; 0.01% Tween-20; 0.05% BSA; 10nM P. pyralis luciferase (Sigma #L9506) Control compounds used were two known firefly luciferase inhibitors (compounds (2) and (5) in Auld et al., 2010), and DMSO. […]

Chain of Luciferin 4-monooxygenase (Photinus pyralis) (P08659 whole entry, looked up): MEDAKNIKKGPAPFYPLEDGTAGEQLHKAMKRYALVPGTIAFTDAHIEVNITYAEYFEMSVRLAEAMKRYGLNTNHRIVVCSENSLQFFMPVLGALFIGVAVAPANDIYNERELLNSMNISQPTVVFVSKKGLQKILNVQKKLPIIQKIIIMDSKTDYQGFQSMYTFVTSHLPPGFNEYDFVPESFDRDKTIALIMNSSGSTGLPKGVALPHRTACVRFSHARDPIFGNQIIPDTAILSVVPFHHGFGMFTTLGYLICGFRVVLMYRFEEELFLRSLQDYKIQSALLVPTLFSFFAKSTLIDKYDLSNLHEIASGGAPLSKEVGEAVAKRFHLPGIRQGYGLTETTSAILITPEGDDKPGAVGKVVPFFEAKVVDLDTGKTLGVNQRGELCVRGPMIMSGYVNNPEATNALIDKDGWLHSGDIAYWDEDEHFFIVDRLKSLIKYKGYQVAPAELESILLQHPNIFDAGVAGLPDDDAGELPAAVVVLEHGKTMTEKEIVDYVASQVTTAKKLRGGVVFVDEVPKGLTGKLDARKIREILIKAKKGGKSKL

Structure (SMILES) | activity change, negative = inhibition [%] | Potency
C/C(=N\NS(=O)(=O)c1ccc(Br)cc1)c1cccs1 | -1.87 | –
CCC(=O)Nc1ccc(C(=O)NNC(=O)c2ccc(Cl)cc2)cc1 | -3.51 | –
CCOC(=O)Cn1c(=O)n(-c2ccccc2OC)c2nc(-c3cccc(F)c3)nc(C(N)=O)c21 | -8.14 | –
Cc1nc(CN(C)C(=O)CC2C(=O)NCCN2Cc2ccc(F)cc2)cs1 (configuration not stated) | 1.85 | –
O=C(Cn1ccc(=O)[nH]c1=O)Nc1ccc(C(=O)O)c(O)c1 | -4.38 | –
COc1cccc(-c2coc3cc4oc(=O)c(CC(=O)O)c(C)c4cc23)c1 | – | 19 µM (active)
Cc1cccc(C(=O)N2CCc3cc(CNC(=O)Cc4ccc(F)cc4)ccc32)c1 | -24 | –
CC1CN/C(=C\C(=O)c2ccc(Br)cc2)C(=O)N1 (configuration not stated) | – | 1.9 µM (active)
COc1cccc(C(=O)N/N=C(\C)c2cccc(NC(=O)c3ccc(F)cc3)c2)c1OC | – | 13.5 µM (active)
O=c1c2cccnc2n(Cc2cccc(F)c2)c(=O)n1Cc1ccccc1Cl | -8.13 | –
NS(=O)(=O)c1ccc2nc(NC(=O)COc3ccccc3)sc2c1 | 0.17 | –
O=C(CC1C(=O)N(c2ccccc2)C(=O)N1CCc1cccs1)Nc1ccc(F)cc1 (configuration not stated) | -2.66 | –
CC(=O)Nc1ccc(S(=O)(=O)Nc2ccc(N3CCOCC3)c(F)c2)cc1 | 0.698 | –
CCOc1ccc(CC(=O)Nc2ccc(S(=O)(=O)Nc3cc(C)on3)cc2)cc1OCC | -1.96 | –
COc1ccccc1N=Cc1c(O)c2ccccc2oc1=O | – | 1.9 µM (active)
CCOC(=O)c1cc2c(=O)n3ccccc3nc2n(CC2CCCO2)c1=NC(=O)c1ccccc1Br (configuration not stated) | -2.15 | –
NC(=O)COc1ccc(C23CC4CC(CC(C4)C2)C3)cc1 | – | 12 µM (active)
Cc1csc2nc(COC(=O)c3ccccc3NC(=O)c3ccccc3Cl)cc(=O)n12 | -0.468 | –
O=C(NC(=S)Nc1ccc(S(=O)(=O)N2CCOCC2)cc1)c1ccccc1[N+](=O)[O-] | 2.74 | –
CCN(CC)C(=O)Oc1ccc(OC(=O)N(CC)CC)cc1 | 0.534 | –
CCOc1cccc(NC(=O)c2ccc(F)c(S(=O)(=O)N(CC)c3cccc(C)c3)c2)c1 | -8.56 | –

Structure (SMILES) | activity change, negative = inhibition [%] | Potency
COc1ccccc1-n1c(-c2ccc(C)cc2)cn2c3c(=O)n(C)c(=O)n(C)c3nc12 | -2.65 | –
CC(=O)C1=C(C)NC(=O)NC1c1ccc2c(c1)OCO2 (configuration not stated) | 4.8 | –
Cc1nnc(SCc2cc(=O)c3cc(F)ccc3[nH]2)n1C | -1.2 | –
Cc1cc(/C=C2/SC(=O)N(CC(=O)OC(C)C)C2=O)c(C)n1C | – | 15.1 µM (active)
Cc1cccc2c(=O)n3c(nc12)CCCCC3 | -10.5 | –
COc1ccc(C2CC(c3cccs3)=NN2c2ccc(F)cc2)cc1OC (configuration not stated) | -19.9 | –
COc1ccccc1CNC(=O)CCn1c(=O)c2ccccc2n(CC(=O)Nc2cccc(Cl)c2)c1=O | -0.523 | –
CC(C(=O)N(C)CC(=O)Nc1ccccc1C(F)(F)F)N1C(=O)c2ccccc2C1=O (configuration not stated) | -1.6 | –
COc1cccc(C(=O)NCC(=O)OCc2cc(=O)n3ccsc3n2)c1 | -3.98 | –
COc1cc(NS(=O)(=O)c2ccc(NC(C)=O)cc2)cc(OC)c1 | -1.03 | –
O=C(NCCCN1CCOCC1)c1cc(-c2cccc(O)c2)on1 | -19 | –
Cc1nn(CC(=O)Nc2ccc(F)cc2)c(=O)c2ccccc12 | -0.402 | –
CCOc1cccc2cc(C(=O)OCC(=O)Nc3c(C)cccc3CC)c(=O)oc12 | – | 15.1 µM (active)
COc1ccc(-c2onc(C)c2-c2ccc3c(c2)OCCO3)c(O)c1 | -10.2 | –
COc1ccc(C(F)(F)F)cc1NC(=O)c1sc2nc(-c3cccs3)ccc2c1N | -1.38 | –
COc1ccc([C@H]2CC(=O)C=C(/C=C/c3ccc(Cl)cc3)C2)cc1 | -16.9 | –
Cc1ccc(S(=O)(=O)NC(=O)COc2ccccc2C)cc1 | -1.45 | –
COC(=O)c1ccc(C2C3=C(Nc4nnnn42)c2ccccc2OC3)cc1 (configuration not stated) | – | 6.01 µM (active)
COc1ccc(-c2nnc(SCC(=O)Nc3ccc(C(C)C)cc3)nc2-c2ccc(OC)c(OC)c2)cc1OC | 4.68 | –
CS(=O)(=O)C1=NN2C(=N)/C(=C\c3ccc(OCCOc4ccccc4)cc3)C(=O)N=C2S1 | 5.51 | –
O=C(Nc1ccc(N2CCN(C(=O)C3CC3)CC2)cc1)c1cccs1 | -13.9 | –

Structure (SMILES) | activity change, negative = inhibition [%] | Potency
CCn1c(SCC(=O)Nc2ccc(S(=O)(=O)Nc3onc(C)c3C)cc2)nnc1-c1ccccc1 | 2.13 | –
COc1cc(/C=C2/C(=O)NN(c3cccc(Cl)c3)C2=O)cc(Br)c1O | – | 30.1 µM (active)
O=C(CNC(=O)C1COc2ccccc2O1)N/N=C/c1cc(Br)c(O)c(Br)c1 (configuration not stated) | -14.6 | –
COc1ccc(OC)c(/C=C/C(=O)OCC(=O)Nc2ccc3c(c2)OCCO3)c1 | 0.779 | –
Nc1ncc(-c2cc3ccccc3oc2=O)s1 | – | 6.01 µM (active)
Cc1cccc(C(=O)Nc2ccc(-c3nc4ncccc4o3)cc2C)c1 | -1.32 | –
CCOC(=O)c1cccc(NC(=O)Cn2cnc3nc4c(cc3c2=O)CCCC4)c1 | -14.8 | –
O=C1C(C=NCC2CCCO2)=C(O)c2ccccc21 (configuration not stated) | – | 19 µM (active)
O=C1CCCc2cc(S(=O)(=O)N3CCCC(C(=O)NCc4ccccc4)C3)ccc2N1 (configuration not stated) | 5.19 | –
Cc1nn2c(=O)cc(COC(=O)CNC(=O)c3ccc(F)cc3)nc2s1 | 2.08 | –
N=c1c2c(-c3ccccc3)c(-c3ccccc3)n(Cc3ccccc3)c2ncn1CCCO | 0.125 | –
COc1cc(C(=O)NNC(=O)CN2C(=O)NC3(CCCC3)C2=O)cc(OC)c1OC | 4.08 | –
CCOc1cccc(-c2nn3c(-c4ccccn4)nnc3s2)c1 | -19.6 | –
O=C(/C=C/c1ccc2c(c1)OCCO2)c1ccc(O)cc1 | – | 1.35 µM (active)
O=C(CC(=O)N/N=C\c1cccc(Cl)c1Cl)NCc1ccccc1 | -0.0161 | –
C=CCc1c(C)nc2cc(-c3ccccc3)[nH]n2c1=O | – | 6.01 µM (active)
CCOC(=O)c1cc(C(C)C)sc1NC(=O)COC(=O)c1nccnc1N | 12.3 | –
COc1cc(NC(=O)c2nn(-c3ccc(C)cc3)c(=O)c3c2c2ccccc2n3C)cc(OC)c1OC | – | inactive
O=C(NCCc1c[nH]c2ccccc12)c1cc2ccccc2oc1=O | – | 16.9 µM (active)
CC(=O)NC12CC3CC(C1)CC(C(=O)N1CCN(C(=O)c4ccco4)CC1)(C3)C2 | 7.4 | –
